Reference: PubChem BioAssay AID540358 (NMMLSC, 2011)
Values joined by “and” are separate entries in the source; they are usually repeats but may differ in a detail not shown here. Identical values can stand only once. Among all 1,100 compounds or so, about 260 (24%) were called active.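 Rule for the calls: active = surface receptor percent response at or below 58%, roughly 3 SD from nonfluorescent compounds; inactive = the rest.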 Only a sample is shown.

What follows are molecules tested against Beta-2 adrenergic receptor (Homo sapiens) (UniProt P07550) (assay: beta2AR agonists via receptor internalization, confirmation, cell-based, FAP fluorogen, flow cytometry, single point, cherry pick 1 (AID 540358)). Conditions: Am2.2-beta2AR cells, at 10 µM, hits give low values.
Sequence of Beta-2 adrenergic receptor (Homo sapiens) (P07550 whole entry, looked up): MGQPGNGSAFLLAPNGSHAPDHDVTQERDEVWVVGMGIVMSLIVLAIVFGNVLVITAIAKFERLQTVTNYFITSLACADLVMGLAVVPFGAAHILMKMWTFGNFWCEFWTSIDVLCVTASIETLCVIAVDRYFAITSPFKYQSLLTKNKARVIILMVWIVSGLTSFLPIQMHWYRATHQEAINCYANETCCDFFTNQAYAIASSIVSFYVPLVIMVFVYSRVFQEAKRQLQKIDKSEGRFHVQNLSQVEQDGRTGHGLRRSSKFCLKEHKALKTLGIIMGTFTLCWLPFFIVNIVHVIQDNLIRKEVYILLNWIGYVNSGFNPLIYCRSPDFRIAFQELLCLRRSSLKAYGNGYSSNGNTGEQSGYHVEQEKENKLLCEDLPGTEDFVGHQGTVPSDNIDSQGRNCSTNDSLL
For `CSc1ccc(CNC(=O)c2ccc(NC(=O)C3=CSCCO3)cc2)cc1`, the percent response (surface receptor) was 17.5% (active). `CC(=O)c1ccc(NC(=O)c2ccc3c(Cl)c4c(nc3c2)CCCC4)cc1` was tested, and the percent response (surface receptor) was 66.5% (inactive). For `Cc1cc(S(=O)(=O)N2CCOCC2)ccc1OCC(=O)Nc1cccc(C(F)(F)F)c1`, the percent response (surface receptor) was 99% (inactive). For `CC(=O)Nc1ccc(Nc2c3ccccc3nc3ccccc23)cc1`, the percent response (surface receptor) was 80.8% (inactive). With `O=C(C1CCN(c2nnc(-n3cccc3)s2)CC1)N1CCc2ccccc2C1` the percent response (surface receptor) was 146% (inactive). `C=CCNC(=S)N/N=C/c1ccc(C)s1` was tested, and the percent response (surface receptor) was 110% (inactive). For `COc1cc(C#Cc2ccc3cc(CCCO)oc(=O)c3c2)cc(OC)c1`, the percent response (surface receptor) was 68.2% (inactive). `OC(CNCc1ccc(Cl)c(Cl)c1)c1ccccc1` (stereo unspecified) was tested, and the percent response (surface receptor) was 110% (inactive). With `CCOc1ccccc1N1C(=O)CC(Sc2nccc(C)n2)C1=O` (stereo unspecified) the percent response (surface receptor) was 106% (inactive). `COc1ccc(OC)c(S(=O)(=O)N(C)CC(=O)N2CCN(c3ccccc3)CC2)c1` was tested, and the percent response (surface receptor) was 88.9% (inactive) and 123% (inactive). `Cc1ccc(Cl)cc1NC(=O)CN1CCN(S(=O)(=O)N2CCOCC2)CC1` was tested, and the percent response (surface receptor) was 93.5% (inactive). With `CCOC(=O)c1ccc(NC(=O)Cn2nnc(-c3ccc(C)cc3)n2)cc1` the percent response (surface receptor) was 12.3% (active) and 4.86% (active). In the case of `CCCCCCCCCCOC(=O)Cn1c(COc2ccc(C)cc2)[n+](C)c2ccccc21`, the percent response (surface receptor) is reported as 108% (inactive). For `CCCOc1ccc(C(=O)C(CCC(CNCC)C(=O)c2ccc(OCCC)cc2)CNCC)cc1` (stereo unspecified), the percent response (surface receptor) was 61% (inactive). `N#Cc1cccc(NC(=O)COC(=O)c2ccccc2C(=O)c2ccc(Cl)c([N+](=O)[O-])c2)c1` was tested, and the percent response (surface receptor) was 85.9% (inactive). In the case of `CSc1ccc(CCNC(=O)C2CCN(c3nnc(-n4cccc4)s3)CC2)cc1`, the percent response (surface receptor) is reported as 60.9% (inactive). With `O=S(=O)(Nc1ccc2[nH]ncc2c1)c1ccccc1Cl` the percent response (surface receptor) was 89.6% (inactive). In the case of `COc1ccc(-n2nc3c(N4CCC(C(=O)NCc5ccccc5)CC4)nnc(C)c3c2C)cc1`, the percent response (surface receptor) is reported as 152% (inactive). In the case of `Cc1ccc(OCC(=O)Nc2ccc(-c3nc4ncccc4o3)cc2)cc1`, the percent response (surface receptor) is reported as 38.8% (active) and 23.3% (active). In the case of `CCN1CCC2(CC1)N=C(c1ccc(F)cc1)C(=S)N2C(=O)c1ccc(C)cc1`, the percent response (surface receptor) is reported as 92.8% (inactive). For `COc1ccc(-c2ccnc(SCC(=O)N3CCOCC3)n2)cc1`, the percent response (surface receptor) was 104% (inactive). In the case of `CC(CCc1ccccc1)NCC(O)c1cccc([N+](=O)[O-])c1` (stereo unspecified), the percent response (surface receptor) is reported as 119% (inactive). With `CCOc1ccc(NC(=O)COc2ccc(S(=O)(=O)N3CCCC3)cc2)cc1` the percent response (surface receptor) was 104% (inactive). `CCCN(CCc1ccccc1)C1CCc2c(O)cccc2C1` (stereo unspecified) was tested, and the percent response (surface receptor) was 111% (inactive). For `CC(=O)c1cccc(NC(=O)COc2ccc(S(=O)(=O)N3CCOCC3)cc2)c1`, the percent response (surface receptor) was 120% (inactive). `O=C1C(=O)N(CC2COc3ccccc3O2)c2ccccc21` (stereo unspecified) was tested, and the percent response (surface receptor) was 95.3% (inactive). For `COc1ccc(S(=O)(=O)N2CCCC(C(=O)Nc3ccc(NC(=O)c4ccccn4)cc3)C2)cc1` (stereo unspecified), the percent response (surface receptor) was 44.1% (active). For `O=C(NCCCn1ccnc1)C1CCCN(S(=O)(=O)c2cc(Cl)ccc2Cl)C1` (stereo unspecified), the percent response (surface receptor) was 17.8% (active). For `COc1ccc(OC)c(NC(=O)c2sc3nc(C)cc(C)c3c2N)c1`, the percent response (surface receptor) was 34.7% (active). In the case of `Cc1ccc(Sc2cc(N3CCOCC3)nc(-c3ccccc3)n2)cc1`, the percent response (surface receptor) is reported as 22.9% (active). In the case of `COc1ccc(C(CCNCc2ccccc2F)c2ccc(F)cc2)cc1` (stereo unspecified), the percent response (surface receptor) is reported as 109% (inactive). `COc1ccc2c(c1OC)C(=O)OC2Nc1nc(-c2ccccc2)cs1` (stereo unspecified) was tested, and the percent response (surface receptor) was 99.6% (inactive). In the case of `CC(=O)Nc1ccc(CN2CCC(Oc3ccc(C(=O)N4CCCC4)cc3)CC2)cc1`, the percent response (surface receptor) is reported as 104% (inactive). `CCOc1ccccc1NC(=O)COc1ccc(S(=O)(=O)N2CCCC2)cc1` was tested, and the percent response (surface receptor) was 128% (inactive). With `Oc1ccc(N=Cc2sc3ccccc3c2Cl)cc1` the percent response (surface receptor) was 101% (inactive). In the case of `O=C(Nc1ccc2c(c1)OCCO2)C(c1ccc(F)cc1)N1CCCCC1` (stereo unspecified), the percent response (surface receptor) is reported as 112% (inactive).
